Assays:
Details in all cases: concentration: 1 μM, replicates: in singlicate; n = 1
CHEK1 = system: CHEK1
CHEK2 = system: CHEK2
CIT = system: CIT
CLK1 = system: CLK1
CLK2 = system: CLK2
CLK3 = system: CLK3
CLK4 = system: CLK4
CSF1R-autoinhibited = system: CSF1R-autoinhibited
CSF1R = system: CSF1R
CSK = system: CSK
CSNK1A1L = system: CSNK1A1L
CSNK1A1 = system: CSNK1A1
CSNK1D = system: CSNK1D
CSNK1E = system: CSNK1E
CSNK1G1 = system: CSNK1G1
CSNK1G2 = system: CSNK1G2
CSNK1G3 = system: CSNK1G3
CSNK2A1 = system: CSNK2A1
CSNK2A2 = system: CSNK2A2
CTK = system: T1, CTK
T1 construct: gene MATK
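Further: KINOMEscan kinase panel screen.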

SMILES	%Inh (CHEK1) [%]	%Inh (CHEK2) [%]	%Inh (CIT) [%]	%Inh (CLK1) [%]	%Inh (CLK2) [%]	%Inh (CLK3) [%]	%Inh (CLK4) [%]	%Inh (CSF1R-autoinhibited) [%]	%Inh (CSF1R) [%]	%Inh (CSK) [%]	%Inh (CSNK1A1L) [%]	%Inh (CSNK1A1) [%]	%Inh (CSNK1D) [%]	%Inh (CSNK1E) [%]	%Inh (CSNK1G1) [%]	%Inh (CSNK1G2) [%]	%Inh (CSNK1G3) [%]	%Inh (CSNK2A1) [%]	%Inh (CSNK2A2) [%]	%Inh (CTK) [%]
O=C(Nc1n[nH]c2cc(-c3cccc(F)c3)ccc12)C1CC1 [SB-735464]	0	0	20	12	9	22	7	0	2	2	10	0	0	0	0	0	0	3	24	49
O=c1cc(N2CCOCC2)nc2n(Cc3cccc(F)c3)ccn12 [GSK2297430]	0	0	26	33	0	30	45	0	0	0	18	20	15	35	9	1	13	0	0	0
O=C1NC(=O)C(N2CCc3ccccc32)=C1c1cccc(Cl)c1 [SB-408010]	0	7	0	0	0	0	21	16	0	11	0	19	0	0	5	0	0	0	13	53
Cn1ccc2ncnc(Oc3ccc(NC(=O)Nc4ccncc4)c(Cl)c3)c21	0	20	18	0	0	0	21	0	0	0	0	0	0	0	0	0	0	0	0	0
Cc1nnc(-c2ccc3ncc(-c4ccc(S(C)=O)cc4)n3c2)o1 (centres unmarked)	0	0	38	0	0	0	0	7	17	0	9	7	0	0	24	5	0	0	18	27
COc1cc2c(cc1OC[C@@H](O)CO)ncc1c3ccc(C#N)cc3[nH]c21	7	48	94.8	89	88	2	89	96.6	44	1	0	9	0	0	0	0	0	81	93.9	18
CN1c2ccc(CNc3ccc(F)cc3)cc2-c2c(cnn2C)S1(=O)=O	0	0	1	0	11	0	17	1	0	0	0	1	0	0	0	0	0	0	0	0
CCc1ccnc(/C=C/c2n[nH]c3cc(Sc4ccccc4C(=O)NC)ccc23)c1	0	8	0	0	0	0	0	66	99.9	12	0	26	8	0	0	0	0	0	0	0
COc1ccc(Nc2nccc(N3CCC(NC(=O)Nc4cccc(C(C)=O)c4)C3)n2)cc1 (centres unmarked) [GSK1379731]	0	0	0	5	0	5	2	0	0	0	4	0	0	39	0	0	0	0	0	0
Cc1cccc(-c2nc(Nc3ccc4ncsc4c3)c3ccccc3n2)n1 [GW867588]	0	7	13	1	9	0	0	4	0	3	0	0	0	6	0	0	0	0	18	0
CC(C)(C)n1cnc2c(N)ncnc21 [SKF-97359]	0	2	32	14	0	0	11	28	0	0	16	40	0	39	0	0	2	0	0	21
O=C(NCCNc1ccnc(Nc2ccc(F)cc2)n1)c1cc2ccccc2s1 [GSK1379874]	2	0	22	29	0	26	37	8	0	0	9	0	0	37	0	0	21	7	19	52
COc1cc2c(cc1OCCN1CCN(C)CC1)ncc1c3ccc(C#N)cc3[nH]c21	83	45	99.2	96.7	86	25	92.6	99.3	49	0	0	0	18	0	0	0	0	73	95.2	23

Source: article PMC5540273 (PLoS ONE, 2017)
